Experimental data as given in article PMC5700166.

molecular target: T1, GST-Aq-NF-kB (Amphimedon queenslandica, UniProt A9Y5G7 2-389); assay: protein-binding microarray (PBM); PBM: ~300 nM protein, 6 mM HEPES pH 7.8, 80 mM KCl, 0.5 mM EDTA, 0.5 mM EGTA, 6% glycerol, 35 ng/ul poly-dIdC, 1% milk, 1 h, room temperature; Ap Aiptasia and Nv Nematostella (sea anemones) / Co Capsaspora / Aq Amphimedon (sponge) / Dm Drosophila / Hu human; RHD is the Rel homology domain; high values mean tight binding; settings: dsDNA, one strand shown
T1 sequence: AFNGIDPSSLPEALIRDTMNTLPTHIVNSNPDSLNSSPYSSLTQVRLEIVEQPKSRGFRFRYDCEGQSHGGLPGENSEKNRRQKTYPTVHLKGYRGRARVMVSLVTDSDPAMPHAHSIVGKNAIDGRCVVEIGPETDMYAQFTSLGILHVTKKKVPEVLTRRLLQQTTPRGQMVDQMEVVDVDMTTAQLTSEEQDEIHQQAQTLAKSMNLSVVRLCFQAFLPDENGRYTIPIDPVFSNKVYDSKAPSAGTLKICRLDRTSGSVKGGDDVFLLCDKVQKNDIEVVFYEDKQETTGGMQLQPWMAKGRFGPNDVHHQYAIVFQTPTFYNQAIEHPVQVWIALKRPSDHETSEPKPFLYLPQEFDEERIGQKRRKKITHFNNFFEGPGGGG

Row | Sequence | binding signal [z-score]
1 | CCGATTAACATCAGAATCTCCCATGATGTTAATCGGGTCTTGATTCGCTTGACGCTGCTG | 2.73
2 | CCGATTAACATCAGCTCCCCCCCTGATGTTAATCGGGTCTTGATTCGCTTGACGCTGCTG | 3.99
3 | CCGATTAACATCACTCCCTAAAATGATGTTAATCGGGTCTTGATTCGCTTGACGCTGCTG | 3.48
